According to PubChem BioAssay (NCI):
This is part of a sample that, as a whole, favours compounds with a hit. Of some 83,000 tested, about 20% had one in any assay.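 Results are percent growth after 48 hours of single-concentration exposure. 100 means growth as in untreated cells, lower positive values show inhibition; negative values down to -100 show cell death.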 Active and inactive are the calls of the source. The calls were made as follows: active = growth percent below 10; inactive = the rest.

These compounds were tested on HL-60(TB) leukemia (assay: NCI-60 one-dose screen, 48 h (100 = growth as untreated, 0 = no growth, -100 = all killed)). Conditions: 10 µM unless noted.

Structure (SMILES)	growth
COc1ccc(-c2nc3ccc(-c4nc5ccc(N6CCN(c7ccccc7)CC6)cc5[nH]4)cc3[nH]2)cc1OC	16.1% (inactive)
COc1cc(-c2nc3ccccc3s2)ccc1OCc1nc2n(n1)S(=O)(=O)c1ccccc1N2C	79.2% (inactive)
O=C1/C(=C/c2ccccc2F)CNC/C1=C\c1ccccc1F	-42.9% (active)
COc1ccc2c(c1)oc1c(C)c3c(c(C)c12)C(=O)N(Nc1ccccc1)C3=O	107% (inactive)
O=Cc1nc2ccccc2[nH]1	98% (inactive)
COc1cccc(C2CC(=O)Nc3cc4c(cc32)CCC4)c1OC (centres undefined)	10.4% (inactive)
COc1ccc(-c2nc3sccn3c2-c2ccnc(NCCCNS(=O)(=O)c3ccc(F)cc3)n2)cc1	-3.74% (active)
C=C(C)[C@@H]1CC[C@]2(COC(C)=O)CC[C@]3(C)[C@H](CC[C@@H]4[C@@]5(C)CCCN(C(C)=O)C(C)(C)[C@@H]5CC[C@]43C)[C@@H]12	-29.2% (active)
Nc1ccc(CCCCc2ccccc2)c(Cl)c1	78.7% (inactive)
COc1ccc2nc3cc(Cl)ccc3c(N3CCN(c4ccnc(N5CCN(C)CC5)n4)CC3)c2c1	29.8% (inactive)
CN(C)CC/C=C1\c2ccccc2Sc2ccc(Cl)cc21	94.2% (inactive)
COc1ccc(/C=C/c2nc(Nc3ccc(S(=O)(=O)NC(C)=O)cc3)c3ccccc3n2)cc1	85.7% (inactive)
CC(C)(O)CC(=O)NCCn1ccc2ncnc(Nc3ccc(Oc4cccc(C(F)(F)F)c4)c(Cl)c3)c21	2.51% (active)
Cc1cc(C(=O)Nc2ncnc3nc[nH]c23)no1	91.1% (inactive)
